# Assay results published in PubChem BioAssay (EPA / NIEHS).
# Records with an inconclusive call do not appear. Calls of active or inactive are those of the source. How the source made its calls, unless noted: active means hit-call score of the fitted dose curve at least 0.9, where 1 is the maximum; inactive means score below 0.9.
# Legend:
# [1] = CCTE_Harrill_HTTr_Viability_MCF7: CCTE's 6-hour Cell Viability Assessment for the High-Throughput Transcriptomics (HTTr) Platform, in MCF-7 cells cultured in DMEM + 10% fetal bovine serum, Harrill Lab (AID 2284010)
# Procedure, shortened: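 Read-out is propidium iodide gain of signal by high-content imaging, reflecting membrane integrity loss. Measurements are taken 6 h after dosing, eight concentrations per chemical, with DMSO serving as baseline for bidirectional curve fitting.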
# [2] = CCTE_Harrill_HTTr_Apoptosis_MCF7: CCTE's 6-hour Apoptosis Assessment for the High-Throughput Transcriptomics (HTTr) Platform, in MCF-7 cells cultured in DMEM + 10% fetal bovine serum, Harrill Lab (AID 2284011)
# Procedure, shortened: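 MCF-7 cells in DMEM + 10% FBS exposed 6 h to chemicals over an eight-point dilution series. Caspase-3/7 activation imaged by high-content CellEvent Green staining; fitted bidirectionally versus DMSO.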
# [3] = CCTE_Harrill_HTTr_CellCount_MCF7: CCTE's Cell Proliferation Assessment for the High-Throughput Transcriptomics (HTTr) Platform, Harrill Lab (AID 2284012; active means hit-call score of the fitted dose curve at least 0.9, where 1 is the maximum;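 further: cells exposed to compound for six hours; intended direction is loss of nuclei count meaning fewer cells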)
# Procedure, shortened: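 Cell count served as viability reporter: loss of Hoechst-stained nuclei, counted by high content imaging, marks decreased growth or survival. Exposure was 6 h in MCF-7 cells across eight concentrations, with DMSO as baseline.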
# [4] = CCTE_Shafer_MEA_acute_spike_number: CCTE's Neural Acute Assay for Total Number of Spikes, Shafer Lab (AID 2284008);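 on AC50: curve fitted for decrease in spike count so AC50 reflects inhibitors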
# Procedure, shortened: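 Rat primary cortical neurons on 48-well MEA plates, DIV 13 or 15, at 37 C. 40 min baseline then 40 min with compound (0.03-40 uM); spikes detected at 8x rms noise, expressed as percent change from baseline.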
# [5] = CCTE_Shafer_MEA_acute_firing_rate_mean: CCTE's Neural Acute Assay for Mean Firing Rate, Shafer Lab (AID 2284009);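 further: analyzed for loss of signal so actives lower firing rate relative to DMSO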
# Procedure, shortened: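 Rat cortical neuron cultures matured to DIV 13 or 15, equilibrated 20 min at 37 C, then recorded 40 min for baseline. Compound (0.03-40 uM) added and a further 40 min recorded; percent change in mean firing rate calculated per well.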
# [6] = CCTE_Shafer_MEA_acute_burst_duration_mean: CCTE's Neural Acute Assay for Mean Burst Duration, Shafer Lab (AID 2284014);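 further: hits are decreases in mean burst duration relative to DMSO controls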
# Procedure, shortened: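 Rat cortical cultures, DIV 13/15; 40 min baseline, then 40 min with compound (0.03-40 uM), 37 C. Spikes: 300-5000 Hz band-pass, 8x rms threshold. Read-out: % change in mean single-electrode burst duration, DMSO-referenced, loss direction.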
# [7] = CCTE_Shafer_MEA_acute_per_burst_spike_number_mean: CCTE's Neural Acute Assay for Average Number of Spikes Per Burst, Shafer Lab (AID 2284015);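 further: hits are decreases in mean spikes per burst versus baseline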
# Procedure, shortened: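 Primary rat cortical neurons on 48-well MEA plates, treated on DIV 13 or 15 at 0.03-40 uM. Spontaneous activity recorded 40 min before and 40 min after compound at 37 C; percent change in mean spikes per single-electrode burst per well, fitted in the loss direction versus DMSO.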
# [8] = CCTE_Shafer_MEA_acute_interburst_interval_mean: CCTE's Neural Acute Assay for Mean Interburst Interval, Shafer Lab (AID 2284016);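 further: percent change of mean interburst interval versus each well's own pre-dose baseline; curves fitted for decrease in interburst interval relative to DMSO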
# Procedure, shortened: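 Primary rat cortical neurons on 16-electrode MEA wells were recorded 40 min at baseline on DIV 13 or 15, then 40 min after compound (0.03-40 uM), at 37 C. Value is percent change in mean interburst interval per well, DMSO as negative control.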
# [9] = CCTE_Shafer_MEA_acute_burst_percentage_mean: CCTE's Neural Acute Assay for Percentage of Spikes in a Burst, Shafer Lab (AID 2284017);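 on AC50: curve fitted for loss of signal so potency reflects decreased burst percentage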
# Procedure, shortened: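 Primary rat cortical neurons on 16-electrode MEA wells; 40 min baseline recorded at DIV 13 or 15, then 40 min after compound (0.03-40 uM) at 37 C. Well-mean fraction of spikes in single-electrode bursts; percent change from baseline, DMSO as negative control.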
# [10] = CCTE_Shafer_MEA_acute_burst_percentage_std: CCTE's Neural Acute Assay for Standard Deviation of Burst Percentage, Shafer Lab (AID 2284018);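 further: fitted in the negative direction so actives lower burst percentage SD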
# Procedure, shortened: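 Rat primary cortical neurons on 48-well MEAs, DIV 13 or 15, 37 C. 40-min baseline then 40-min recording with compound (0.03-40 uM); well-level SD of per-electrode burst spike percentage, expressed as percent change from baseline.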
# [11] = CCTE_Shafer_MEA_acute_per_network_burst_spike_number_mean: CCTE's Neural Acute Assay for Average Number of Spikes in a Network Burst, Shafer Lab (AID 2284019);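 on AC50: curve fitted for loss of signal so actives reduce spikes per network burst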
# Procedure, shortened: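 Rat cortical cultures, DIV 13/15; spike threshold 8x rms noise, 300-5000 Hz band-pass, 12.5 kHz sampling; wells need >/= 10 active electrodes. Compound 0.03-40 uM, 40 min, 37 C; % change vs own baseline, DMSO negative control.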
# [12] = CCTE_Shafer_MEA_acute_per_network_burst_spike_number_std: CCTE's Neural Acute Assay for Standard Deviation of Number of Spikes in a Network Burst, Shafer Lab (AID 2284020);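 further: fitted for decrease in spike-number SD versus DMSO so actives lower it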
# Procedure, shortened: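 Rat cortical cultures, DIV 13/15, 37 C; 20-min stabilisation, 40-min baseline, compound 0.03-40 uM, 40-min re-record. Spikes detected at 8x rms noise (300-5000 Hz band-pass). Readout: % change from baseline in per-burst spike-number SD.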
# [13] = CCTE_Shafer_MEA_acute_per_network_burst_electrodes_number_mean: CCTE's Neural Acute Assay for Mean Number of Electrodes in a Network Burst, Shafer Lab (AID 2284021);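 further: curves fitted for decreases only so hits reduce electrodes per burst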
# Procedure, shortened: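 Rat primary cortical neurons on 48-well MEAs, DIV 13 or 15, were treated at 0.03-40 uM. Spikes were detected at 8x rms noise and recorded at 37 C. The mean electrodes per network burst in a 40 min exposure recording was expressed as percent change from a 40 min baseline.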
# [14] = CCTE_Shafer_MEA_acute_network_burst_percentage: CCTE's Neural Acute Assay for Percentage of Network Bursts, Shafer Lab (AID 2284022);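 further: curves fitted for loss so actives lower network burst percentage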
# Procedure, shortened: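 Rat primary cortical neuron networks on 48-well MEA plates, DIV 13 or 15, treated acutely with compound (0.03-40 uM, at least three wells). Percent of spikes within network bursts compared between 40-min recordings before and during exposure at 37 C, expressed as percent change.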
# [15] = CCTE_Shafer_MEA_acute_cross_correlation_area: CCTE's Neural Acute Assay for Area of Cross Correlation, Shafer Lab (AID 2284024);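 further: curves fitted for loss of cross-correlation area so actives lower synchrony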
# Procedure, shortened: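 Rat primary cortical neurons on 48-well MEA, DIV 13 or 15; compounds 0.03-40 uM. Baseline and post-exposure 40 min recordings at 37 C; percent change in area under pooled inter-electrode cross-correlation near zero lag, relative to DMSO.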
# [16] = target: Estrogen receptor (Homo sapiens) (UniProt P03372); assay: CCTE_Deisenroth_AIME_96WELL_LUC_Active: CCTE's 96-well Estrogen Receptor Transactivation Assay with AIME metabolic competence (ERTA luciferase; metabolism positive), Deisenroth Lab (AID 2284023; active means hit-call score of the fitted dose curve at least 0.9, where 1 is the maximum)
# Procedure, shortened: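 Metabolism-positive mode: induced rat hepatic S9 in alginate microspheres conditions test solutions (0.002 - 200 uM, 10 points) for 2 hours. VM7Luc4E2 ER luciferase reporter cells then exposed 24 h; positive-direction fit against 17beta-estradiol, n=4 typical.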
# [17] = target: Estrogen receptor (Homo sapiens) (UniProt P03372); assay: CCTE_Deisenroth_AIME_96WELL_LUC_Inactive: CCTE's 96-well Estrogen Receptor Transactivation Assay without AIME metabolic competence (ERTA luciferase; metabolism negative), Deisenroth Lab (AID 2284025; active means hit-call score of the fitted dose curve at least 0.9, where 1 is the maximum)
# Procedure, shortened: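 Metabolism-negative arm: chemicals (0.002–200 uM, 10 points) incubated 2 h with alginate-water microspheres, then medium moved onto VM7Luc4E2 cells for 24 h luciferase read-out. Positive direction vs 17beta-estradiol; n≥4 experiments.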
# Sequence of Estrogen receptor (Homo sapiens) (P03372 whole entry, looked up): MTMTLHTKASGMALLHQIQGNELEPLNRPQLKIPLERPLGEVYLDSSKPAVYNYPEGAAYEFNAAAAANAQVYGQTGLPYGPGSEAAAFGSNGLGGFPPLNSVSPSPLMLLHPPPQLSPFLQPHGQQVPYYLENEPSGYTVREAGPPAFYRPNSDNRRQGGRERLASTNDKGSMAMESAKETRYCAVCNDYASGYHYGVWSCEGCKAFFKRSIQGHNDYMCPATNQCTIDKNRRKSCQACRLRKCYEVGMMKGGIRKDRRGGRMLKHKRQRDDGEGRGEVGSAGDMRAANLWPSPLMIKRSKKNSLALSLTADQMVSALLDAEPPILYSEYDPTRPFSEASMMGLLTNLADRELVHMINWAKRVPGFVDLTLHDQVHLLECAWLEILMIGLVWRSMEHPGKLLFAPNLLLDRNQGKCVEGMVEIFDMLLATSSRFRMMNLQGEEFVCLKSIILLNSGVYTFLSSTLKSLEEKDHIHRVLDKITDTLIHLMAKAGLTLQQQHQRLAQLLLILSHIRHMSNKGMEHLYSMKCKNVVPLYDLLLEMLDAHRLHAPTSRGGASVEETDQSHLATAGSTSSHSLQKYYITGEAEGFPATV
compound,measurement,setting,value
CCOc1cc(Oc2ccc(C(F)(F)F)cc2Cl)ccc1[N+](=O)[O-],outcome,[1],inactive
same,outcome,[2],inactive
same,outcome,[3],inactive
CNC(=S)S,outcome,[1],inactive
same,outcome,[3],inactive
CCCCNC(=O)n1c(NC(=O)OC)nc2ccccc21,outcome,[1],inactive
same,outcome,[3],inactive
CS/C(C)=N/OC(=O)N(C)SN(C)C(=O)O/N=C(\C)SC,outcome,[4],inactive
same,outcome,[5],inactive
same,outcome,[1],inactive
same,outcome,[3],inactive
same,outcome,[6],inactive
same,outcome,[7],inactive
same,AC50,[8],29.7 µM (active)
same,AC50,[9],25.5 µM (active)
same,outcome,[10],inactive
same,AC50,[11],20 µM (active)
same,AC50,[12],25.3 µM (active)
same,AC50,[13],20 µM (active)
same,outcome,[14],inactive
same,outcome,[15],inactive
O=C(O)c1nc(Cl)ccc1Cl,outcome,[4],inactive
same,outcome,[5],inactive
same,outcome,[1],inactive
same,outcome,[6],inactive
same,outcome,[7],inactive
same,outcome,[8],inactive
same,outcome,[9],inactive
same,outcome,[10],inactive
same,outcome,[11],inactive
same,outcome,[12],inactive
same,outcome,[13],inactive
same,outcome,[14],inactive
same,outcome,[15],inactive
COc1cnc(OC)n2nc(NS(=O)(=O)c3c(OCC(F)F)cccc3C(F)(F)F)nc12,outcome,[1],inactive
same,outcome,[3],inactive
CCOC(=O)CC(SP(=S)(OC)OC)C(=O)OCC (stereo not drawn),outcome,[1],inactive
same,outcome,[3],inactive
COC(=O)C(C)Oc1ccc(Oc2ccc(Cl)cc2Cl)cc1 (stereo not drawn),outcome,[4],inactive
same,outcome,[5],inactive
same,outcome,[1],inactive
same,outcome,[2],inactive
same,outcome,[3],inactive
same,outcome,[6],inactive
same,outcome,[7],inactive
same,outcome,[8],inactive
same,AC50,[9],20 µM (active)
same,outcome,[10],inactive
same,outcome,[11],inactive
same,outcome,[12],inactive
same,outcome,[13],inactive
same,AC50,[14],25.7 µM (active)
same,outcome,[15],inactive
Cc1cc(Cl)ccc1OCC(=O)O,outcome,[1],inactive
COc1ccc(C(c2ccc(OC)cc2)C(Cl)(Cl)Cl)cc1,outcome,[4],inactive
same,outcome,[5],inactive
same,outcome,[1],inactive
same,outcome,[3],inactive
same,outcome,[6],inactive
same,outcome,[7],inactive
same,outcome,[8],inactive
same,AC50,[9],19.9 µM (active)
same,outcome,[10],inactive
same,outcome,[11],inactive
same,outcome,[12],inactive
same,AC50,[13],6.83 µM (active)
same,AC50,[14],19.9 µM (active)
same,AC50,[16],1.1 µM (active)
same,outcome,[15],inactive
same,AC50,[17],3.77 µM (active)
COC(=O)c1ccccc1C(=O)OC,outcome,[1],inactive
same,outcome,[2],inactive
CC(C)C1(C)N=C(c2nc3ccccc3cc2C(=O)O)NC1=O (stereo not drawn),outcome,[1],inactive
CCCCOC(=O)c1ccccc1C(=O)OCCCC,outcome,[1],inactive
same,outcome,[16],inactive
same,AC50,[17],34.1 µM (active)
CCON=C(CC)C1=C(O)CC(c2c(C)cc(C)cc2C)CC1=O (stereo not drawn),outcome,[1],inactive
C=CC1(C)OC(=O)N(c2cc(Cl)cc(Cl)c2)C1=O (stereo not drawn),outcome,[1],inactive
same,outcome,[3],inactive
CCOP(=S)(OCC)SCn1c(=O)oc2cc(Cl)ccc21,outcome,[4],inactive
same,outcome,[5],inactive
same,outcome,[1],inactive
same,outcome,[3],inactive
same,AC50,[6],20 µM (active)
same,outcome,[7],inactive
same,AC50,[8],30.2 µM (active)
same,AC50,[9],32.3 µM (active)
same,outcome,[10],inactive
same,outcome,[11],inactive
same,outcome,[12],inactive
same,AC50,[13],20 µM (active)
same,AC50,[14],29 µM (active)
same,outcome,[15],inactive
CCNc1nc(Cl)nc(NCC)n1,outcome,[1],inactive
same,outcome,[3],inactive
CCOC(=O)C(Cl)Cc1cc(-n2nc(C)n(C(F)F)c2=O)c(F)cc1Cl (stereo not drawn),outcome,[1],inactive
same,outcome,[3],inactive
Fc1ccc(Oc2ccnc3cc(Cl)cc(Cl)c23)cc1,outcome,[4],inactive
same,outcome,[5],inactive
same,outcome,[1],inactive
same,outcome,[6],inactive
same,outcome,[7],inactive
same,outcome,[8],inactive
same,outcome,[9],inactive
same,outcome,[10],inactive
same,outcome,[11],inactive
same,outcome,[12],inactive
same,outcome,[13],inactive
same,outcome,[14],inactive
same,outcome,[15],inactive
COC(=O)C=C(C)OP(=O)(OC)OC,outcome,[1],inactive
same,outcome,[3],inactive
CN(C)C(=S)SSC(=S)N(C)C,outcome,[1],inactive
same,outcome,[3],inactive
Cc1c(F)c(F)c(COC(=O)C2C(/C=C(\Cl)C(F)(F)F)C2(C)C)c(F)c1F (stereo not drawn),AC50,[4],0.567 µM (active)
same,AC50,[5],0.581 µM (active)
same,outcome,[1],inactive
same,outcome,[3],inactive
same,outcome,[6],inactive
same,AC50,[7],1.76 µM (active)
same,outcome,[8],inactive
same,AC50,[9],0.24 µM (active)
same,outcome,[10],inactive
same,AC50,[11],0.0326 µM (active)
same,AC50,[12],0.0979 µM (active)
same,AC50,[13],0.145 µM (active)
same,AC50,[14],0.567 µM (active)
same,AC50,[15],0.0953 µM (active)
